Not all results are given here.
aSyn 5UTR act = Activators via SNCA 5'UTR binding, MLPCN; alpha-synuclein 5'UTR reporter, activators screen; activity score, % (tested at 7.5 µM), hits read low; hit rate 7.1% among 300,000; in the data active = activity score below about -60%
* hit, by the source's call.

SMILES | aSyn 5UTR act
ClCc1csc(N/N=C/c2cccs2)n1 | -72*
CCOC(=O)C(NC(=O)Nc1ncccn1)(Oc1ccccc1)C(F)(F)F (stereo unspecified) | -83*
Cc1ccc(Cn2ccc(NC(=O)c3noc4c3CCCC4)n2)cc1 | -111*
Fc1ccc(-c2csc(N3CCOCC3)n2)cc1 | -129*
CCOc1ccc(C(=O)Nc2ncccc2Cl)cc1 | -116*
CCN(CC)CCNc1cc(C)nc2c1C(=O)C(=O)C=C2N1CCCCC1 | 81
COc1ccc(Nc2nc(-c3c[nH]c4ccccc34)cs2)cc1 | -255*
CN(C)/C=N/c1cnc(C(=O)c2ccc(Cl)cc2)n1C | -202*
COc1ccc2cc(-c3ccn[nH]3)ccc2c1 | -124*
Cc1cccc(/C(N)=N/OC(=O)Cc2cccs2)c1 | -141*
COc1ccc2nc(NC(=O)C34CC5CC(CC(NC(C)=O)(C5)C3)C4)sc2c1 | -94*
Cc1ccc(CSc2nnc(SCC(=O)N/N=C/c3ccc(C(=O)O)cc3)s2)cc1 | 70
CC(=O)c1ccc(OCc2cc(C(=O)NCCn3nc(C)cc3C)no2)cc1 | -68*
CCOc1ccc2c(c1)nc(SCC(=O)c1cccs1)n2C | -67*
COCCCNC(=O)c1cc2c(-c3ccc(Cl)cc3)nn(C)c2s1 | -72*
Cc1ccc2nc(-c3ccc(SCC(=O)N4CCc5ccccc54)nc3)[nH]c2c1 | -388*
Nc1c(C(=O)Nc2ccc3c(c2)OCCO3)nnn1Cc1ccc(F)cc1 | -179*
Cc1ccc(-c2nc3ccccc3s2)cc1NC(=S)NC(=O)c1ccccc1 | -116*
O=C1CC(c2ccccc2)Sc2nc3ccccc3n21 (stereo unspecified) | -196*
Cc1ccccc1Nc1nc(N)nc(CSc2nnnn2C)n1 | -109*
Cc1cc(C(=O)Nc2nnc(C3CCCCC3)s2)no1 | -63*
Cc1ccc2oc(-c3cccc(NC(=O)c4ccc(Br)o4)c3)nc2c1 | -94*
c1ccc(N2CCN(c3nc4cc5c(cc4s3)OCO5)CC2)cc1 | -142*
Cc1cc(C(=O)CSc2nc3ccccc3o2)c(C)n1C1CC1 | -165*
Cc1ccsc1/C=N/NC(=O)c1cccs1 | -109*
SMILES | aSyn 5UTR act
CCc1nc2ccc(C(=O)NCCc3ccco3)cc2nc1CC | -63*
Cc1cccc(NC(=O)Nc2cccc(C)n2)n1 | -95*
COc1ccc(-n2cccc2/C=C2/NC(=O)N(c3cccc(Cl)c3)C2=O)cc1 | -143*
O=C(Nc1ccc(OC(F)(F)F)cc1)c1cnccn1 | -195*
CC(C)CN=c1cc(-c2ccccc2)oc2ccc(Cl)cc12 | -123*
CC(C)(C)c1ccc(-c2nc(NCc3cccnc3)c3ccccc3n2)cc1 | -96*
CC1=CC(=C2C(=O)c3ccccc3C2=O)C=C(C)O1 | -129*
CSc1ccc(COC(=O)c2cc([N+](=O)[O-])ccc2N2CCOCC2)cc1 | 67
COCCN(C(=O)c1ccco1)c1nnc(-c2ccc(F)cc2)s1 | -92*
CCOc1cc(/C=C(/C#N)C(=O)Nc2ccc(O)cc2)cc(Br)c1O | 84
CC(=O)n1cc(/C=N/NC(=O)c2ccc(Cl)cc2)c2ccccc21 | -69*
Cc1occc1C(=O)NC1CCCCCCC1 | -77*
Cc1cc2nc(N3CCN(C(=O)c4cccs4)CC3)sc2cc1C | -130*
COc1ccc(NC(=O)c2noc3c2CCCCC3)cc1 | -100*
COc1ccccc1OCc1cc(-c2ccccc2)no1 | -224*
COc1ccc(-c2csc(NC(=O)C3CCCO3)n2)cc1 (stereo unspecified) | -102*
Cn1cc(Cl)cc(C(=O)Nc2ccccc2)c1=O | -133*
CCCC(=O)NC(=S)Nc1ccc(C(C)=O)cc1 | -84*
O=C(Nc1ccc2c(c1)OCO2)Nc1ccccc1F | -136*
O=C(Nc1ccc(Cl)cn1)Nc1ccccc1Cl | -87*
Cc1sc(NC(=O)c2sc3nc4c(C)cccc4cc3c2N)c(C#N)c1C | -119*
Cc1cc(C)n(-c2ccc(C(=O)NC3=NCCS3)cc2)n1 | -110*
CC(C)(O)c1cc(=O)sc2nc3ccccc3n12 | -103*
O=C(NCCCc1ccccc1)c1cccs1 | -88*
c1ccc2sc(Nc3nc4cc5c(cc4s3)OCO5)nc2c1 | -264*
SMILES | aSyn 5UTR act
CCc1nnc(NC(=O)CSc2nc3c(cc2C#N)CCCC3)s1 | -91*
Cc1ccc2c(Cl)c(C(=O)N/N=C/c3cccn3C)sc2c1 | -135*
CN1CCN(c2ccc(-c3ccnn3C(=O)Nc3ccccc3)cc2)CC1 | -72*
CCNC(=O)c1cc2c(=O)n3cccc(C)c3nc2n(CCc2ccccc2)c1=N | -105*
O=C(N/N=C/c1ccccc1C(F)(F)F)c1ccc(O)cc1 | -135*
Nc1ccc(C(=O)Nc2nccs2)cc1 | -87*
CN1CCN(C(=O)c2cc(COc3ccccc3)on2)[C@@H](c2ccccc2)C1 | -166*
C/C(CC1CC(COCC(C)C)OC1=O)=N\Nc1nc(-c2ccccc2)cs1 (stereo unspecified) | -82*
CCOc1ccc(N(CC(=O)NCc2ccccc2C)S(C)(=O)=O)cc1 | -91*
CCc1ccc(Nc2nc(C)cc(C)n2)cc1 | -179*
Cc1ccc(O)c(-n2nc3ccccc3n2)c1 | -134*
Cc1ccc(C2(c3ccc(C)cc3)CC2C(=O)Nc2ccc([N+](=O)[O-])cc2O)cc1 (stereo unspecified) | 67
CCOC(=O)Cc1csc(NC(=O)/C=C\c2ccccc2)n1 | -74*
C/C(=N\Nc1cccc(C(F)(F)F)c1)c1ccc(O)cc1 | -76*
Cc1ccccc1N=C1NN=C(c2ccccc2F)CS1 | -171*
O=C(Nc1ccccc1)c1ccccc1O | -151*
CCOc1ccc(-c2cc(CCCC(=O)Nc3cc(OC)ccc3OC)no2)cc1 | 83
N#C/C(=C\c1cccc([N+](=O)[O-])c1)c1ccccn1 | -67*
Cc1ccnc(Nc2nc(-c3ccccc3)cs2)c1 | -155*
COc1cc(NC(=O)c2cc(-c3ccccc3Cl)on2)cc(OC)c1OC | -76*
COc1cccc(CNC(=O)Cc2ccc(NC(=O)C3=C(C)OCCS3)cc2)c1 | -80*
COc1ccc(NC(=O)/C(C#N)=C\c2ccc(Br)o2)cc1 | -114*
Cc1c(C(=O)Nc2ccccc2)sc2nc(-c3ccccc3)cn12 | -160*
Cc1ccnc(NC(=O)c2ccc([N+](=O)[O-])s2)c1 | -238*
COCCNC(=O)c1cc2c(s1)-c1ccc(Cl)cc1SC2 | -104*
SMILES | aSyn 5UTR act
CC(C)COC(=O)/C(C#N)=C/c1cn(Cc2ccccc2)c2ccccc12 | 80
CCCCCCCCCCCCCCCC[N+](C)(C)CC | 101
COc1cccc(/C=N/NC(=O)NC2CCCCC2)c1O | -97*
c1ccc(Sc2ccccc2CN2CCCC2)cc1 | 85
CC(=O)c1ccc(OCc2cc(C(=O)N3CCOCC3)no2)cc1 | -154*
O=C(NNC(=O)c1cccnc1SCc1cccc([N+](=O)[O-])c1)c1ccccn1 | 103
O=C(COc1ccccc1Br)Nc1ccc2c(c1)OCCCO2 | -133*
Cn1c(CCNC(=O)c2cccs2)nnc1SCC(=O)Nc1nc(-c2ccccc2)cs1 | -73*
Cc1ccc(OCCSc2ncnc3nc[nH]c23)cc1 | -67*
